# Source: PubChem BioAssay
# In the library only some 11% were active in any assay of this set; here they are far more common.
# Gal4-VP16 FLuc: Gal4-VP16 reporter inhibition counter-screen. Potency, µM (doses to about 53.6 µM), for inactives: top-dose activity, negative = inhibition, actives largely listed as inhibitors. Drosophila S2 Gal4-VP16 UAS-luciferase, luminescence, 20 h. 310,000 compounds, 3.5% hits;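 note: Gal4-VP16 expression switched on by copper sulfate through the metallothionein promoter; potency is the fitted concentration of half-maximal effect; % is set by controls: 0 for no effect and ±100 for the full control effect; nearly all actives have a fitted effect of over 50% in size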
# IL1B secr inh: inhibitors of inflammasome signaling (IL-1 beta secretion). THP-1 LPS/ATP IL-1B secretion, AlphaLISA, 16 h; active compounds read low. activity change, % at 57.5 µM. 360,000 compounds, 4.7% hits. AID 743279; in the data active = activity change below about -50%; inconclusive = mostly about -30% to -49%; note: % is set by controls: 0 for no effect and ±100 for the full control effect
#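 THP-1 cells pretreated 1 hr with compounds (up to 57.5 uM final), then stimulated with LPS (250 ng/mL final) plus ATP (1.25 mM final); secreted IL-1B measured by AlphaLISA after 16 hr, decreased signal indicating inhibition.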
# MCF10A rerep: induces DNA re-replication in MCF 10a normal breast cells; MCF 10A DNA re-replication, Hoechst nuclear intensity, 48 h; Potency, µM (top dose mostly 46.1 µM), for inactives: top-dose activity, positive = re-replication, actives largely listed as activators; 350,000 compounds, 2.9% hits; AID 624296; note: potency is the fitted concentration of half-maximal effect; % of control where 0% means no effect; nearly all actives have a fitted effect of over 50% in size
# RORg inh: blocks mouse ROR gamma transcriptional activity. Drosophila S2 Gal4-RORgamma UAS-luciferase reporter, 20 h. P51450. AID 2551. 310,000 compounds, 5.4% hits. Potency, µM (titrated, usually from 53.6 µM), for the others: at the top dose activity change, negative = inhibition, hits mostly inhibitors; note: potency is the fitted concentration of half-maximal effect; % is set by controls: 0 for no effect and ±100 for the full control effect; nearly all actives have a fitted effect of over 60% in size
# Target sequence (P51450 whole entry, looked up, the tested form may be a part): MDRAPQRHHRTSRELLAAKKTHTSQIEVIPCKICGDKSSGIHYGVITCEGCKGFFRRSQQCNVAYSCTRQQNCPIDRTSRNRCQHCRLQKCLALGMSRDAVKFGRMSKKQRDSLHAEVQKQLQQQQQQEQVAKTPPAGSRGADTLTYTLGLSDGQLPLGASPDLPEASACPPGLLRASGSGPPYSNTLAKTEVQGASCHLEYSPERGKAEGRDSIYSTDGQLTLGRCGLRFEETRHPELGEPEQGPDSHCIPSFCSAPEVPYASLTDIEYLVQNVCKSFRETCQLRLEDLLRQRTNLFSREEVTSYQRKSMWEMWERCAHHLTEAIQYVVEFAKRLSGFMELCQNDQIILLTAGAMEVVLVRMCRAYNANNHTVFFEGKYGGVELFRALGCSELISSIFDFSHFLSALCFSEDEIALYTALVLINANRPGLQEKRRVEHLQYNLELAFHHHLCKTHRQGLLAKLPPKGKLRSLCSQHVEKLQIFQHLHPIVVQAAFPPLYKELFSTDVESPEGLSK
#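 Stable Schneider cell line, Gal4 DNA-binding domain fused to ROR gamma, UAS-luciferase. Cmpd 1 hr RT → CuSO4 700 uM final → 20 hr RT → luciferase reagent 10 min → luminescence.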
# SW480 rereplic: inducers of DNA re-replication in SW480 colon cancer cells. SW480 DNA re-replication, Hoechst DNA content imaging, 48 h. Potency, µM (titrated, usually from 46.1 µM), without a hit: at the top dose re-replication activation, hits mostly activators. 340,000 compounds, 1.8% hits. AID 624297; note: potency is the fitted concentration of half-maximal effect; % of control where 0% means no effect; nearly all actives have a fitted effect of over 55% in size
#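 Quantitative HTS format with DMSO vehicle controls; 48 hr drug incubation at 37 C, then 40 min Hoechst staining and scanning imager measurement at 405 nm excitation.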
# The depositor's hits bear a star; ? = inconclusive; nt = no result shown; [ ] = dose if it differs, or a comment. Unless noted, calls come from the whole dose curve; as a rule, active = well fitted curve in the direction sought with a large enough effect; inconclusive = small, poorly fitted or top-dose-only effect, or another doubt; inactive = no such curve, though single readings can be large; an effect the other way counts as inactive or inconclusive.
SMILES,Gal4-VP16 FLuc,IL1B secr inh,MCF10A rerep,RORg inh,SW480 rereplic
COc1ccc(OC)c(-c2csc(NC(=O)CSc3ccc([N+](=O)[O-])cc3)n2)c1,?,-69*,2%,3%,6%
CCOC(=O)c1c(C)nsc1NC(=O)C1CCCCC1,1%,41,-7%,37%,3%
COc1cc(OC)c(C(=O)OCC(=O)Nc2nnc(-c3ccccc3)o2)cc1OC,nt,10,-5%,nt,-15%
Nc1c2c(nc3ccc(Br)cc13)N(c1ccccc1)CC2,14%,-21,15µM*,26%,15µM*
CN(C)C(=S)N=c1ssc(=S)n1Cc1ccccc1,nt,-2,?,nt,5.2µM*
CCOC(=O)N1CCN(S(=O)(=O)c2ccc(C(=O)N(CCCN(C)C)c3nc4c(F)cc(F)cc4s3)cc2)CC1,nt,-6,?,nt,?
Cc1ccc2nc(-c3ccc(C#N)cc3)c(Cc3ccccc3C(F)(F)F)n2c1,nt,-9,nt,nt,nt
CC(C)(C)c1cc(Br)c(O)c(N=Nc2ccc(S(=O)(=O)N3CCOCC3)cc2)c1,?,?,24%,6.3µM*,?
O=c1[nH]nc2c3ccccc3occ1-2,nt,0,nt,nt,nt
CC(C)N(C(=O)[C@H]1C[C@H](CC(=O)NCc2cccc(C(F)(F)F)c2)C(=O)N2CCc3c([nH]c4cc(-c5ccco5)ccc34)[C@]12C)C(C)C,nt,-67*,0%,nt,3%[9.22 µM]
CC(=O)Nc1nc2ccc(NC(=O)c3ccco3)cc2s1,10%,-25,24%,3%,-2%
COc1ccc(CC2(CO)CCN(Cc3ccc4c(c3)CCO4)CC2)cc1,-12%,?,?,21%,-1%
COc1ncc2nc(-c3cccc(C#N)c3)c(=O)n(CCC#N)c2n1,-11%,nt,nt,-6%,nt
CCOc1ccccc1Nc1nnc(SCc2nnc(-c3cc(OC)c(OC)c(OC)c3)o2)s1,?,?,?,30%,0%
CN1CCN(C2Cc3cc(Cl)ccc3Sc3cc(F)ccc32)CC1 (configuration not stated),nt,-94*,?,nt,?
Cc1cccc(NC(=O)NCCN2CCN(c3ccccc3)CC2)c1C,6%,6,?,19%,1%
O=C(/C=C/c1cccnc1)c1ccc(F)c(F)c1,?,-75*,?,?,?
COc1nc(N)nc(NC(=O)c2cccs2)c1N=O,nt,-87*,21µM*,nt,5.2µM*
CC(C)(C)c1ccc(-c2n[nH]c(=S)n2CC2CCCO2)cc1 (configuration not stated),10µM*,19,-18%,2.8µM*,-4%
N#C/C(=C\c1ccccn1)c1nc2ccccc2s1,?,-85*,15µM*,?,16µM*
Cc1ccsc1C(=O)N1CCC1(C)C(=O)Nc1ccc2c(c1)OCCO2 (configuration not stated),nt,-7,nt,nt,nt
COc1ccc(C(=O)c2c(-c3ccsc3)oc3ccc(-c4ccc(OC)cc4)cc23)cc1,nt,-4,25%,nt,1%
CCc1nc2ccc(C(=O)N3CCN(S(=O)(=O)CC)CC3)cn2c1N(CC)CCN(C)C,nt,23,nt,nt,nt
COC(=O)Nc1nc2ccc(SC(C)C)cc2[nH]1,-10%[17 µM],34,1.6µM*,-27%[16.9 µM],0.82µM*
COc1cc(NC(=O)c2c(F)c(F)c(F)c(F)c2F)c(OC)cc1Cl,-1%,-101*,?,21%,?
SMILES,Gal4-VP16 FLuc,IL1B secr inh,MCF10A rerep,RORg inh,SW480 rereplic
O=C(CSc1nnnn1C1CCCCC1)N1CCN(C(=O)c2ccco2)CC1,7.9µM*,-11,-12%,3.2µM*,-42%
Cc1noc(C)c1C(=O)Nc1ccc(S(=O)(=O)N2CCC(C)CC2)cc1,nt,-14,-1%,nt,18µM*
COc1cc(NC(=S)NCC2CCCO2)c(OC)cc1Cl (configuration not stated),18µM*,-10,-3%,10µM*,-129%
Cc1cc(NC(=O)CSc2nc3ccccc3c(=O)n2C2CCCC2)no1,-4%,28,1.3µM*,0%,1.3µM*
COCCN(C(=S)Nc1c(C)cccc1C)C(C)c1cccs1 (configuration not stated),?,6,9%,?,-30%
O=C1CCN(S(=O)(=O)c2ccccc2)C2CCCCC12 (configuration not stated),5%,38,18%,13%,-3%
c1nnc(NCNc2nncs2)s1,nt,4,nt,nt,nt
Cc1ccc(C)c(N2CCN(C(C(=O)NC3CCCC3)c3ccco3)CC2)c1 (configuration not stated),nt,-55*,nt,nt,nt
COc1ccc2sc(-c3ccc(N(C)C)cc3)c(-c3cnc(OC)nc3)c2c1,nt,-10,?,nt,-3%[9.22 µM]
O=[N+]([O-])c1cc(-c2cccnc2)n[nH]1,nt,-2,-8%,nt,4%
COc1ccc(C(=O)c2ccc(Cl)cc2)c(OC)c1OC,nt,6,5%,nt,1%
CC(=O)Nc1ccc(Sc2ncnc3scc(-c4ccccc4)c23)cc1,1%,?,13%,42%,-9%
O=c1c2ccccc2nc(SCc2cccc(F)c2)n1C1CCCC1,-5%,37,18µM*,18%,11%
CCCc1cc(C(=O)OC)c2ccccc2n1,-12%,44,-56%,-6%,?
O=S(=O)(CCNC1CC1)NC1CCCCC1,nt,22,-9%,nt,?
